Hit rate of the full screen: of about 65,000 compounds, about 2,100 (3.2%) showed an effect of 50% or more. The median lay at about -52%. Only a selection was taken, and strong results are over-represented in it overall.
System: Plasmodium falciparum
Test: Screen against P. falciparum Asexual Blood Stage (ABS), at 5uM
Assay type: functional, Dd2
Settings: tested at 5 uM

SMILES | INHIBITION [%]
CC(C)C(=O)NC1CCCN(C(=O)c2ccc(O)c(Cl)c2)C1 (configuration not stated) | -84
CCC(CC)C(=O)Nc1ccc2oc(=O)n(CCN(C)C)c2c1 | 25.5
c1ncc(-c2ccc(C3CNCCO3)nc2)cn1 (configuration not stated) | -94.8
CC(Nc1cnn(C)c(=O)c1Cl)c1ccc(F)cc1 (configuration not stated) | -75.2
c1ccc(CN2CCc3ncnc(-c4cccnc4)c3CC2)nc1 | -71.1
CC(C)N(C)C(=O)C1CCN(Cc2cnc3ccccn23)CC1 | -38.4
NC(=O)CN1CCCC1c1cncc(Oc2ccc(Cl)cc2)n1 (configuration not stated) | 9.38
O=C(COCCOc1ccccc1)Nc1ccnn1CC1CCOC1 (configuration not stated) | -132
CC(C)N[C@@H]1CC[C@@H]1NC(=O)c1ccccc1OC(F)(F)C(F)F | 54.4
Cc1cc(=O)[nH]c(=O)n1Cc1ncc(-c2ccccc2C(=O)O)s1 | -46.1
CSc1ccc(CNC(c2ccccc2)c2nccn2C)cc1 (configuration not stated) | -22.4
CCOC(=O)CNC(=O)NCc1cccn1Cc1ccccc1F | -158
O=C(NCc1ccccn1)[C@@H]1COC[C@H]2CN(c3ncccn3)C[C@H]21 | -20.1
Cc1cc(N2CCC(N(C)C(=O)c3ccc(C#N)cc3)CC2)nc(C)n1 | -6.47
COc1ccc(NC2CCc3c2[nH]c(=O)n(C2CCCCC2)c3=O)cc1 (configuration not stated) | -98.2
COc1ccnc(N(C)Cc2csc(C)n2)n1 | -49.6
Cc1ccsc1CN(Cc1ccccn1)CC(C)C | -56.9
COc1ccc(C[C@H]2CNCC[C@H]2OC)cc1 | 58
Cc1noc(C)c1CN1CCN(CCN(C)C)c2ncccc2C1 | 23.7
COc1cccc(O)c1CN1CCCC(Nc2cccc(F)c2)C1 (configuration not stated) | 51.3
c1ccc(-c2noc(CCCN3CCCC3Cn3cccn3)n2)cc1 (configuration not stated) | 31.8
CCCn1cc(-c2cc(-c3cc(CC)n[nH]3)c(C#N)c(N)n2)c(C)n1 | -20.1
COC1CCN(C(=O)CCn2cccn2)CC1 | 53.1
COC(=O)c1cccn1C1CCN(Cc2cnc3ccccn23)CC1 | -55.1
COCCOCC(=O)N1C[C@@H]2CC[C@H](Oc3ccccc3Cl)[C@@H]2C1 | -103
CCOCc1nc2c(c(N(C)Cc3snnc3C)n1)CCNCC2 | -48

SMILES | INHIBITION [%]
CNC(=O)c1cccc(CNC(C)c2cc(Cl)ccc2OC)c1 (configuration not stated) | -5.94
Cc1csc(NC(=O)c2cnc(C3CCCN(C)C3)cn2)n1 (configuration not stated) | -212
COc1ccc(C2CCCN2C(=O)NCCCn2ccnc2)cc1 (configuration not stated) | 61.9
CN1CCN(c2ccncc2S(=O)(=O)N2CCCCC2)CC1 | -92.3
COCC1CN(C(=O)COc2ccccc2)Cc2ncn(C)c21 (configuration not stated) | -14.4
CCN(CC)C1CCN(C(=O)c2cc3cc(C)cc(C)c3nc2C)CC1 | 56.8
O=C(O)c1ccccc1CN1CCC2(Cc3ccccc3CNC2=O)C1 (configuration not stated) | -111
O=C(Nc1cccc(N2CCCC2)c1)C1CCCN1c1nccs1 (configuration not stated) | -129
CC(C)c1cc(C(=O)NCCc2nc(-c3cccnc3)n[nH]2)[nH]n1 | 14.9
c1ccc(-c2nc(CCNC3CCOC4(CCOCC4)C3)no2)cc1 (configuration not stated) | -81.3
OC[C@@H]1CCCN1c1nccc(-c2c[nH]nc2-c2ccncc2)n1 | 68.3
N#Cc1ccc(C(=O)N2CCC(c3ncc[nH]3)CC2)cn1 | -111
CC1CCN(CCCNS(=O)(=O)c2cc(F)cc(F)c2)CC1 | 63.3
c1cnnc(N2CCCC(NCc3nnc(-c4ccco4)o3)C2)c1 (configuration not stated) | -31.5
Cc1ccc(NC2CCN(C(=O)c3sccc3C3CC3)CC2)nn1 | -28.9
COc1ccc(C(=O)NCC2CCCN(C3CCOCC3)C2)c(O)c1 (configuration not stated) | -31.9
COc1ccc(COCC(O)CNC(=O)c2ccncc2)cc1 (configuration not stated) | -119
O=C(CSCCN1CCOCC1)N1CCc2ccccc2C1 | -92.5
Cc1ccc(N2CCCC(NCc3c(C)noc3C)C2)nn1 (configuration not stated) | -2.57
c1cncc(-c2ccc3c(c2)CCC32CCN(Cc3nccs3)CC2)c1 | 49.1
N#CC1(NC(=O)c2ccc(F)c(Br)c2)CCSC1 (configuration not stated) | -155
O=C(CCN1CCCCC1c1cc2ccccc2[nH]1)N1CCOCC1 (configuration not stated) | 39.3
Cc1cc(N2CCC3(CCCN(CCO)C3=O)C2)nc2ccccc12 (configuration not stated) | 19.1
CS(=O)(=O)N1CC2(CCN(CC3CCCCC3)CC2)Cc2ccccc21 | 63.8
CN1CC2(CCCN(c3nc(N)nc4c3CCCC4)C2)OC1=O (configuration not stated) | -29.7
c1cc(-c2cnccn2)cc(-c2ccn(CCN3CCCC3)n2)c1 | 69.1

SMILES | INHIBITION [%]
CS(=O)(=O)CCNC(=O)c1ccc(-c2ccco2)[nH]c1=O | -78.3
Cn1cc(NC(=O)c2cccc(-n3cnnn3)c2)cn1 | -36
COc1c(CNC2CCOc3c(Cl)cccc32)c(C(C)C)nn1C (configuration not stated) | -60.2
CCn1cc(C(=O)N2CCCC(c3noc(C)n3)C2)cn1 (configuration not stated) | -71.8
Cc1n[nH]cc1CNC1CCN(c2cccc(C(F)(F)F)c2)CC1 | 62.8
CC(=O)N[C@H]1CN(S(=O)(=O)N(C)Cc2ccccc2)C[C@@H]1C1CC1 | -59.7
Cc1ccc(NC2CCN(C(=O)c3ccc(F)cc3Cl)CC2)nn1 | -116
CC(C)c1nc(CN2CCCCC2)cs1 | -114
CC(c1ccncn1)N(C)Cc1cc2cc3c(cc2[nH]c1=O)OCO3 (configuration not stated) | -84.5
Cc1csc(CCCNc2ccc(S(N)(=O)=O)cc2C#N)n1 | -9.07
COc1cc(C)sc1C(=O)NCCC(=O)N(C)c1ccccc1 | 33.9
Cc1cc(C)c(CNC(=O)c2ccc3c(c2)CCC3)c(=O)[nH]1 | -48.6
CC(C)N1CCc2[nH]nc(C(=O)N3CCOCC3)c2C1 | 55.6
CN1CCCC(c2nccnc2-c2cccc(C(F)(F)F)c2)C1 (configuration not stated) | 68.7
O=C(N[C@@H]1CCNC[C@H]1O)c1ccccc1OC(F)(F)C(F)F | -173
COc1cccc(OCCNCc2ccccc2)c1 | 34.7
O=C(CCNC(=O)c1cccc(OC(F)F)c1)Nc1cccnc1 | -128
c1coc(-c2noc(CN3CCc4cncnc4C3)n2)c1 | 31
CCn1ncc2c1C(COCC1CC1)CN(c1ccc(C)nn1)C2 (configuration not stated) | 40.1
COc1cc(F)c(NC(=O)N(C)Cc2cc(C)on2)cc1F | -69.1
COc1nccnc1N1CCC(C(=O)O)(n2ccc(C(C)(C)C)n2)CC1 | -5.61
CC(=O)N(Cc1ncc(C(C)C)o1)C1CCN(CCC#N)C1 (configuration not stated) | 57
CN(C)Cc1cc(C2CCCN(S(=O)(=O)c3cccc(Cl)c3)C2)nn1C (configuration not stated) | 56.5
CCc1ccsc1C(=O)N1CCN(CCN2C(=O)CCC2=O)CC1 | -170
CCc1cc(NCCc2cccnc2)n2nc(C)c(C)c2n1 | -108.7
Cc1nn(C)c(C)c1CN(C)CC1(O)CCCN(C)C1 (configuration not stated) | -56.8

SMILES | INHIBITION [%]
CCOCCN1CCN(CCOCC(F)(F)F)CC1 | -38.7
CNC(=O)c1cccc(CNC(C)c2cc(C)ccc2OC(F)F)c1 (configuration not stated) | 60.1
CN(C)c1ccccc1CN1CCCC(N2CCCC2=O)C1 (configuration not stated) | -44.5
CN1CCC(N(C)C[C@H]2CC[C@@H](Cc3cccc(O)c3)O2)CC1 | 57.5
CN1CCCCCC1C(=O)N1CCN(c2ccccc2C#N)CC1 (configuration not stated) | 60.4
CC(=O)N1CCCCC1c1nc(N)ncc1-c1ccccc1 (configuration not stated) | -145
CO[C@H]1CN(Cc2cc(Cn3cncn3)c(C)cc2C)CC[C@H]1N | -28.2
CCCn1nc2c(cc1=O)CN(Cc1nc(CCOC)no1)CC2 | 62.4
CCOCC(O)CN1CCN(C(=O)c2ccc(N(C)C)nc2)CC1 (configuration not stated) | -72.5
Cc1ccc2c(c1)OCCCC2NCc1nnc2n1CCCCC2 (configuration not stated) | -139
CC(=O)N1CCCC(c2nc(N(C)C)ncc2-c2cccc(F)c2)C1 (configuration not stated) | -1.35
CCc1ccc(CN2Cc3nccn3CC(CN3CCOCC3)C2)o1 (configuration not stated) | -23.9
Cc1ccc(CN2Cc3nccn3CC(Cn3cccn3)C2)s1 (configuration not stated) | -26.9
CCN1CCC2(CC1)CN(C(=O)c1cccnc1)c1ccc(Cl)cc12 | 13.4
Cn1ccnc1Sc1ccc(N)cn1 | -78.1
CC(C)c1cc(NC(=O)c2ccncc2)[nH]n1 | -134
COc1cc(Cl)cc(CN2CCCC(N3CCOCC3)C2)c1OC (configuration not stated) | -126
COc1ccc(CC(=O)NC(C)c2nc3cccnc3n2C(C)C)cc1 (configuration not stated) | -100
COCCC(=O)N1CC2(CCN(Cc3ccccc3Cl)CC2)C1 | 0.294
CC(NC(=O)NCCCn1cncn1)c1ccc(C(F)(F)F)cc1 (configuration not stated) | 57.2
O=C(C[C@@H]1COC[C@H]2CN(C3CCCC3)C[C@@H]12)N1CCCCO1 | -31.2
COC(=O)c1cc(C(=O)N2CCC(C)CC2)n(-c2ccccc2)n1 | 43.3
Fc1cccc(-n2cc(CN3CCCCC3CCn3ccnc3)cn2)c1 (configuration not stated) | 68.9
CSCCCN1CCCC(Cn2ccnc2)C1 (configuration not stated) | -62

Reference: ChEMBL document CHEMBL4513216, “Probing the Open Global Health Chemical Diversity Library for Multistage-Active Starting Points for Next-Generation Antimalarials” (ACS Infect Dis, 2020)
